PI5P4Ka inh = qHTS for Inhibitors of phosphatidylinositol 5-phosphate 4-kinase (PI5P4K). Phosphatidylinositol 5-phosphate 4-kinase type-2 alpha (Homo sapiens), P48426. PI5P4Kalpha enzyme, ADP-Glo luminescence, 60 min; active compounds read low. max response, %. hit rate 1.2% among 330,000; active means max response of -50% or lower; inconclusive means between -30% and -50%; inactive means -30% or higher; further: value at the top dose of about 77 µM; on the % scale 0 is the no-effect control and ±100 the full control effect
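Compounds were pin-transferred onto PI5P4Kalpha and substrate in HEPES pH 7.4 buffer with EGTA, CHAPS and 5% DMSO. ATP (5 microM final) started the reaction, which ran 60 minutes at room temperature before ADP-Glo detection.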
JMJD2A Tudor = qHTS Assay for Inhibitors of JMJD2A-Tudor Domain; Potency, µM (titrated, usually from 114 µM), for inactives: at the highest dose activity change, negative = inhibition, hits mostly inhibitors; Lysine-specific demethylase 4A (Homo sapiens), O75164; hit rate 4.4% among 390,000; AlphaScreen JMJD2A-Tudor / H3K4me3 peptide binding; further: potency means the concentration at half of the fitted maximal effect; on the % scale 0 is the no-effect control and ±100 the full control effect; nearly all actives have a fitted effect of over 50% in size
Target sequence (O75164 whole entry, looked up, the tested form may be a part): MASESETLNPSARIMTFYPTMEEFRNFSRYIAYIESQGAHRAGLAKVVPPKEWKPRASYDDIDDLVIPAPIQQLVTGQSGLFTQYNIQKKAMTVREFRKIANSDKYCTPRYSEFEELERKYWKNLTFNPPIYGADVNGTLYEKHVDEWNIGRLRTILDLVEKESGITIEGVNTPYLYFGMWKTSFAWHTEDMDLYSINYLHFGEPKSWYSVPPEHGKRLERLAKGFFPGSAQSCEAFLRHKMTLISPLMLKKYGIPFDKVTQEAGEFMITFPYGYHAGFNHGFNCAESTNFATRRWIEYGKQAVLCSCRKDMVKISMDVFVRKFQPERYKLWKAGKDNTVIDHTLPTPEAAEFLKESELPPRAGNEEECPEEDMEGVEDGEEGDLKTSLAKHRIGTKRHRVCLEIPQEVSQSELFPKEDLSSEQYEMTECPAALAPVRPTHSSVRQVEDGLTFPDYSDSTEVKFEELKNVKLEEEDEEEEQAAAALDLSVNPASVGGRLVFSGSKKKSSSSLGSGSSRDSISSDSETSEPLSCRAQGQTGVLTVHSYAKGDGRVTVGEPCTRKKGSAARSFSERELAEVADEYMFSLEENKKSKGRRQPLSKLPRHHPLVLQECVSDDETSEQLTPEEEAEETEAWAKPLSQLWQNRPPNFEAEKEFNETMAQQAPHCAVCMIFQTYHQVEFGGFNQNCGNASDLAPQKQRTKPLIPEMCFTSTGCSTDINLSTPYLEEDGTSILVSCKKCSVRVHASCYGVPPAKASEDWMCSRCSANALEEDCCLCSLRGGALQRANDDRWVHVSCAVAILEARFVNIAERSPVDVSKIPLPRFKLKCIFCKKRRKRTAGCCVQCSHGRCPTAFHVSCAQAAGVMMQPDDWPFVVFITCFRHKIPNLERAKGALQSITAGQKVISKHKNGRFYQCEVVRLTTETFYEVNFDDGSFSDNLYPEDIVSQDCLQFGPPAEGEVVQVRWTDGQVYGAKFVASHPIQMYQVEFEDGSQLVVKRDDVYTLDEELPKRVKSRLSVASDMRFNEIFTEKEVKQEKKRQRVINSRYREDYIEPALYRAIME
BAZ2B block = qHTS Assay for Inhibitors of BAZ2B. Bromodomain adjacent to zinc finger domain protein 2B (Homo sapiens), Q9UIF8. AID 504333, 2011. AlphaScreen BAZ2B-H3K14Ac peptide displacement. Potency, µM (highest dose often 114 µM), inactives show at the top dose activity change, negative = inhibition, usual class: inhibitors. hit rate 4.4% among 360,000; further: potency means the concentration at half of the fitted maximal effect; on the % scale 0 is the no-effect control and ±100 the full control effect; nearly all actives have a fitted effect of over 60% in size
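Inhibition is scored as reduced AlphaScreen emission. The BAZ2B/b-H3(5-23)K14Ac complex (50 nM each) in PBS pH 7.4, 0.01% Tween-20 meets compound (up to 110 uM) for 30 min at RT before bead addition.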
HP1b binding inh = HTS for Inhibitors of HP1-beta Chromodomain Interactions with Methylated Histone Tails; Chromobox protein homolog 1 (Homo sapiens), P83916; AlphaScreen HP1-beta / biotin-H3K9me3 peptide binding; Potency, µM (highest dose often 114 µM), inactives show at the highest dose activity change, negative = inhibition, hits mostly inhibitors; hit rate 0.56% among 390,000; further: potency means the concentration at half of the fitted maximal effect; nearly all actives have a fitted effect of over 70% in size
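HP1-beta protein (50 nM final) preincubated 30 min at room temperature with biotinylated H3(1-18)K9me3 peptide (50 nM) in PBS pH 7.4, 0.01% Tween-20, then compound added for 30 min. AlphaScreen streptavidin donor/nickel chelate acceptor beads (10 ug/mL final), 30 min dark, luminescence read.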
KDM4E inh = qHTS Assay for Inhibitors of Human Jumonji Domain Containing 2E (JMJD2E). Lysine-specific demethylase 4E (Homo sapiens), B2RXH2. JMJD2E catalytic domain, FDH-coupled NADH fluorescence (FDH is formaldehyde dehydrogenase). Potency, µM (highest dose often 57.1 µM), for the others: top-dose activity change, negative = inhibition, usual class: inhibitors. hit rate 1.6% among 230,000; active means well fitted inhibition curve with a large enough effect, not every such curve was filed as active; inconclusive means small, poorly fitted or top-dose-only effect, or another doubt; inactive means no such curve, though single readings can be large or run the other way;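 further: potency means the concentration at half of the fitted maximal effect; 0% = wells with enzyme and -100% = buffer wells without enzyme; nearly all actives have a fitted effect of over 50% in size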
L3MBTL1 block = qHTS Assay for the Inhibitors of L3MBTL1; hit rate 0.66% among 230,000; AlphaScreen L3MBTL1–H3K9me1 peptide binding; Potency, µM (doses to about 57.1 µM), for inactives: at the top dose activity, negative = inhibition, most hits filed as inhibitors; AID 485360, 2010; further: potency means the concentration at half of the fitted maximal effect; on the % scale 0 is the no-effect control and ±100 the full control effect; nearly all actives have a fitted effect of over 60% in size
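First, the protein-peptide complex forms for 30 min at room temperature (L3MBTL1 50 nM, biotinylated H3K9me1 peptide 75 nM). Next, compounds are pin-transferred and incubated 30 min. Finally, AlphaScreen beads are added and read after 30 min.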
Active calls of the source: *; ? = inconclusive; . = not tested or not shown; [ ] = remark or other dose. Only some compounds are listed: those with a hit (about 5.7% of all), similar ones and a draw of the others. Unless noted, the call rests on the fitted dose curve; in most records, active means well fitted inhibition curve with a large enough effect; inconclusive means small, poorly fitted or top-dose-only effect; inactive means no such curve, though single readings can be large or run the other way.

SMILES	PI5P4Ka inh	JMJD2A Tudor	BAZ2B block	HP1b binding inh	KDM4E inh	L3MBTL1 block
COc1cccc(OC)c1Cn1nnc2c(=O)[nH]c(C3CCN(C(=O)c4ccccc4)CC3)nc21	.	-0.3%	-5.1%	41.9%	.	.
Cc1cccc(Cn2cc(C(=O)Nc3ccc(F)c(C(F)(F)F)c3)ccc2=O)c1	.	-7.4%	4.0%	36.4%[57 µM]	.	.
CCOC(=O)CC(NS(=O)(=O)c1ccc2[nH]c3c(c2c1)CCCC3)c1ccccc1Cl (stereo unspecified)	.	35.5µM*	35.5µM*	?	.	.
COc1ccc2c(c1)CC/C(=C/c1ccncc1)C2=O	2.9	-15.1%	-31.1%	13.0%	0.1%	-6.8%
CC1Sc2ccc(S(=O)(=O)CCC(=O)NCc3ccc(Cl)cc3)cc2NC1=O (stereo unspecified)	-19.5	-14.2%	-12.2%	29.3%	.	.
Fc1cc(F)c(F)c(SCCc2ccncc2)c1F	.	28.2µM*	-18.7%	?	?	.
C=CCN1C(=O)C(CC(=O)O)SC1=Nc1ccc(N=Nc2ccccc2)cc1 (stereo unspecified)	6.2	?	39.8µM*	-17.5%	-15.0%	.
O=C(O)c1ccccc1NS(=O)(=O)c1ccc(N/N=C/c2ccc(O)c(O)c2)c([N+](=O)[O-])c1	-95.8*	28.2µM*	.	14.1µM*	.	.
O=C(O)c1cccc(Cn2c(Cl)c(/C=N/NC(=O)c3ccccc3)sc2=O)c1	4.1	-2.1%	-28.6%	40.8%	-10.9%	-4.3%
COc1ccc(CNCc2ccc(F)cc2)c(OC)c1	1.3	-17.1%	-21.0%	30.1%	.	1.6%
COc1ccc(CNC(=O)C(c2ccccc2F)N(C(=O)c2csnn2)C2CC2)cc1 (stereo unspecified)	0.7	-10.6%	20.7%	?	.	.
Oc1c(Cl)cc(Cl)cc1Sc1cc(Cl)cc(Cl)c1O	.	.	50.1µM*	.	?	-11.4%
Cc1ccc(-c2csc(NC(=O)/C=C/c3ccco3)c2C(=O)O)cc1	-71.5*	?	79.4µM*	25.9%	?	?
COc1ccc2c(CNC3CCC(C)CC3)c(C(=O)O)n(Cc3ccccc3)c2c1 (stereo unspecified)	.	-15.8%	?	17.7%	.	.
CC(=O)OC1CC(OC(C)=O)[C@]2(C)C(CC(=O)[C@]3(C)C2CC[C@@]2(C)C(C(=O)O)OC(=O)C4OC423)C1(C)C (stereo partly specified)	.	.	.	.	4.9%	.
COc1cc(NC(=O)c2ccc3c(c2)OCO3)ccc1NC(=O)C(C)C	-4.9	79.4µM*	-1.1%	?	2.4%	0.6%
CCOc1cc(N2CCOCC2)c(OCC)cc1NC(=O)c1c(-c2ccccc2)noc1C	-2.7	?	44.7µM*	-15.1%	.	-20.6%
CN(C)CCNc1oc(-c2ccc(COc3ccc(Cl)cc3)o2)nc1C#N	.	39.8µM*	?	-13.0%	.	.
CSc1ccc(-c2sc(Nc3ccccc3)n[n+]2-c2ccc(F)cc2)cc1	?	56.2µM*	?	-6.6%	.	-3.5%
O=C(NCc1ccncc1)c1ccc(Oc2ccccc2)cc1	?	12.6µM*	-13.8%	0.9%	-7.4%	-3.8%
Cc1nnc(SCC2=C(C(=O)O)N3C(=O)C(NC(=O)Cn4nc(C(F)F)cc4C)C3SC2)s1 (stereo unspecified)	-5.4	25.1µM*	50.1µM*	10.2%	-8.0%	?
CCN1CCCc2cc(CN(CCN3CCOCC3)C(=S)Nc3ccccc3C)ccc21	1.1	-19.9%[11.4 µM]	-35.4%	31.1%	?	.
COc1ccc(CNC(=O)C2CCN(C(=O)c3ccc(-n4ccc5ccccc54)s3)CC2)cc1	.	-14.6%	-2.1%	6.2%	.	.
CNC(=S)N1N=C(c2ccc(C)cc2)CC1c1ccc(N(C)C)cc1 (stereo unspecified)	3.2	31.6µM*	10µM*	50.1µM*	-5.5%	?
COc1ccc(/C=C2\C(=O)NC(=S)N2C(=O)c2ccc(C)cc2)cc1	?	56.2µM*	50.1µM*	-23.5%	?	-13.6%
SMILES	PI5P4Ka inh	JMJD2A Tudor	BAZ2B block	HP1b binding inh	KDM4E inh	L3MBTL1 block
C/C(=N\NC(=O)CCCCCNC(=O)c1ccccc1)c1ccccc1O	-0.5	-4.3%[57.1 µM]	5.5%	-1.4%	?	9.3%
Cc1cnc(C(=O)OCC(=O)N(Cc2ccccc2)C(C)(C)C)cn1	-3.2	1.4%	.	21.4%	.	-5.1%
CCN(CC)S(=O)(=O)c1cccc(C(=O)N/N=C(\C)c2ccc(O)cc2O)c1	-14.7	?	8.91µM*	30.1%	25.1µM*	14.1µM*
CC1=C(C(=O)OCCOc2ccccc2)C(c2ccsc2)NC(=O)N1C (stereo unspecified)	1.7	-17.0%	-10.5%	15.3%	6.0%	.
O=C(c1cc(Br)c(Br)s1)N1CCOCC1	3.7	-8.3%	6.8%	22.0%	.	12.6%
Cc1cccc(CNC(=O)C2CCN(c3nnc(-n4c(C)ccc4C)s3)CC2)c1	.	-28.5%	-6.4%	-7.2%	.	.
CCOC(=O)c1c(NC(=O)c2ccc(S(=O)(=O)N3CCOCC3)cc2)sc2c1CCN(C)C2	.	-20.1%	?	15.5%	13.0%	-3.1%
CCn1c2ccccc2c2cc(N)ccc21	-23.3	?	-32.4%	?	?	-3.9%
CCOc1cc(/C=C2\CN(C)C/C(=C\c3ccc(O)c(OCC)c3)C2=O)ccc1O	0.7	56.2µM*	44.7µM*	?	.	.
CC(C(=O)NN)n1nnc(N2CCOCC2)n1 (stereo unspecified)	-1.5	-2.2%	0.0%	52.6%	28.6%	7.0%
COc1cccc(C(=O)NC2CC3CCCC(C2)N3CC(=O)Nc2ccc(N(C)C)cc2)c1 (stereo unspecified)	-1.3	39.8µM*	44.7µM*	?	5.6%	?
CCOc1ccc(NC(=O)N2CCC(N3CCCCC3)CC2)cc1	.	-9.7%	0.4%	44.3%	.	.
CCN(CCO)c1nc(SC)nc2c1sc1nc(-c3ccco3)c3c(c12)CCC3	19.8	-9.7%	50.1µM*	5.7%	3.55µM*	-23.8%
CC(C)(C)OC(=O)N1CCC(NC(=O)c2nc[nH]c2C(=O)N2CCc3ccccc3C2)CC1	2.8	-27.3%	56.2µM*	28.5%	.	-18.3%
COc1ccccc1/C=C1\SC(=S)N(NS(=O)(=O)c2ccc(C)cc2)C1=O	?	?	50.1µM*	-17.8%	.	.
CN(C(=O)CSc1nnc(Nc2ccccc2)s1)c1c(N)n(Cc2ccccc2)c(=O)[nH]c1=O	-21.0	-15.1%[11.4 µM]	-2.4%	-9.1%	-3.1%	.
COc1ccc(-c2csc(/C(C#N)=C(\O)CSc3nccn3C)n2)cc1OC	-13.3	-35.3%	50.1µM*	-21.6%	?	?
Cc1cc(=O)[nH]c2nnc(SCc3ccc(Cl)c(Cl)c3)n12	.	-16.2%	-3.0%	5.2%	.	.
O=c1c(Cl)c(Cl)cnn1-c1ccccc1	1.2	13.4%	-3.7%	45.1%	3.9%	4.8%
O=C(CCCn1c(=O)c2sccc2n(Cc2c(F)cccc2Cl)c1=O)NCc1ccccc1	.	1.4%	39.4%	54.8%	.	.
O=C(O)C1CCC(C(=O)O)O1 (stereo unspecified)	-0.6	44.7µM*	.	-10.6%[57 µM]	.	.

Assay outcomes: PubChem BioAssay, National Center for Advancing Translational Sciences (NCATS)
